In publication PMC12350791 one finds cross-linked residues data, which are given here for three substances.

EFTUD2, Q15029, sequence (Q15029 whole entry): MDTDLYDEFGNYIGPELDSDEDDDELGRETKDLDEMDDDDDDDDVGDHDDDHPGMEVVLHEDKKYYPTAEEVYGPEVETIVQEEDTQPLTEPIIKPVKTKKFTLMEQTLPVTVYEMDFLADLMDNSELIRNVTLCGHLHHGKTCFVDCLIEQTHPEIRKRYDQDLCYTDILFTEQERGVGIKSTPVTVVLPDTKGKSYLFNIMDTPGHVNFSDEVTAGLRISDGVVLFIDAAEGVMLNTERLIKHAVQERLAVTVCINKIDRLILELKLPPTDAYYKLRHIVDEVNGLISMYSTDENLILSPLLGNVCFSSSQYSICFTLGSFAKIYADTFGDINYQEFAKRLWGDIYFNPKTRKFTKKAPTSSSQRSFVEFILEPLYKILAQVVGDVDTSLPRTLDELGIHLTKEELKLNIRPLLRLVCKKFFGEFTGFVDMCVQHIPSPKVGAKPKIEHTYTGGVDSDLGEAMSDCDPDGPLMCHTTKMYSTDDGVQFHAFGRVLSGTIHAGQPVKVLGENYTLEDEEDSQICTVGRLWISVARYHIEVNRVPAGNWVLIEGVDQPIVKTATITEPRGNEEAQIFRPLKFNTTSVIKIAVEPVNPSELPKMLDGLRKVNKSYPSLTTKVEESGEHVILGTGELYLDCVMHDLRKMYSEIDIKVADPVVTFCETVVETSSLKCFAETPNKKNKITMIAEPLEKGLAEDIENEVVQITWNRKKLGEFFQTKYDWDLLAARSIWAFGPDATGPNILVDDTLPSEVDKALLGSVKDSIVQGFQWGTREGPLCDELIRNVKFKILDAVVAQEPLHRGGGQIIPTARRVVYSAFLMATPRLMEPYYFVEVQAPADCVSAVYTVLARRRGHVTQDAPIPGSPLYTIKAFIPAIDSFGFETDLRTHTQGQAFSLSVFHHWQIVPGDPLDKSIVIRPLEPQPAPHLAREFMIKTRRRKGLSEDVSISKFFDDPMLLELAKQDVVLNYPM
PLRG1, O43660, sequence (O43660 whole entry): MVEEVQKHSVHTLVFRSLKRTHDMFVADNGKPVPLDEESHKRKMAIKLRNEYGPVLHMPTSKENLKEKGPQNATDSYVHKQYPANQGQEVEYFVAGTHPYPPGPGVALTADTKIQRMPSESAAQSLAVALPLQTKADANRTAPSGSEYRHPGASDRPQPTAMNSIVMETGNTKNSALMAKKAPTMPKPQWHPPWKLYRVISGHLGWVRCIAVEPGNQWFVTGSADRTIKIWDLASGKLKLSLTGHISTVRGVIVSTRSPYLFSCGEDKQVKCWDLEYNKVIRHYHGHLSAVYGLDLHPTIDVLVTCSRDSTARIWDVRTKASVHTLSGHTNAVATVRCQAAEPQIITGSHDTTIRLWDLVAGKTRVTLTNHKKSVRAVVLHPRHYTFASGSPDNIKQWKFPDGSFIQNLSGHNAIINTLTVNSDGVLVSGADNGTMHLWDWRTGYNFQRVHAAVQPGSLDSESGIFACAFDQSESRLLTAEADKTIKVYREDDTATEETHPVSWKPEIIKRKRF
USP39, Q53GS9, sequence (Q53GS9 whole entry): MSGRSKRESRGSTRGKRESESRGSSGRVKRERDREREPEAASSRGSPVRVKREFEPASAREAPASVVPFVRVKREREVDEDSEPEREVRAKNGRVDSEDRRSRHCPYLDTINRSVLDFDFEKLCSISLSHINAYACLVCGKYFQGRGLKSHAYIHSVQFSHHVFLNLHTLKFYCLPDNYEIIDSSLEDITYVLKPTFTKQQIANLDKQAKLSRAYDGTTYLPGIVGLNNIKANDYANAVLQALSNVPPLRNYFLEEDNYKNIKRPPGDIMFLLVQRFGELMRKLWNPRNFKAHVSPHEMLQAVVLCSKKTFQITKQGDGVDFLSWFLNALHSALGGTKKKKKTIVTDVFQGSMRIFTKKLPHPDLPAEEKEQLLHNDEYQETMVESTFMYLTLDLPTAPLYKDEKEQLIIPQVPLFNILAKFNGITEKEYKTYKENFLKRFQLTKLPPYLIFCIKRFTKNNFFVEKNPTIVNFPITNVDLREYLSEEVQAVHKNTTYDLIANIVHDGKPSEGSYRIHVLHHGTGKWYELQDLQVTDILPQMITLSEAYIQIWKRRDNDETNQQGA

The target in the assay is PRPF8 (UniProt Q6P2Q9). Nature of the assay: cross-linking mass spectrometry. Conditions: DSBSO, in cells or nuclear extract, not told apart.
With PLRG1, O43660, the cross-linked residues result is listed as “K320 - K666”.

With EFTUD2, Q15029, the cross-linked residues entry is “K405 - K218”.

In the case of USP39, Q53GS9, the cross-linked residues entry was “K508 - K983”.
